MITF TRPM1 HTS – MITF TRPM1 promoter activation in melanoma cells. hit rate 0.75% among 300,000. SK-MEL-5 TRPM1-promoter luciferase, 24 h; % of positive control, neutral wells = 0. activation, % at 12.5 µM;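 active means mean activation of at least 80% with every replicate also reaching 80%; inconclusive means mean reaches 80% but some replicate falls short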
EWS-Fli block – EWS/Fli transcriptional activity inhibition. A673 NR0B1-luciferase reporter, viability-normalised. inhibition, % at 12.6 µM. hit rate 0.67% among 350,000. AID 651661;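 active means mean inhibition of at least 50% after viability correction, with every replicate also passing that limit; inconclusive means mean reaches 50% but only one of two replicates passes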;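 further: firefly luciferase signal divided by Alamar Blue viability fluorescence both relative to DMSO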
esBAF inh – blocks esBAF chromatin remodeling in mouse ES cells; AID 602393; reporter increase, % at 12.5 µM; Bmi1-luciferase knock-in reporter, 24 h; 100% = twice the neutral-well signal; hit rate 2% among 350,000; in the data active means activation above about 40%; inconclusive means no clear call, values can overlap the other calls;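 further: a rise in the Bmi1 reporter signal indicates esBAF inhibition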
PAX8 reporter – PAX8 transcriptional activity inhibition | RMG-I TPO-luciferase reporter, SteadyGlo, 24 h | inhibition, % at 12.6 µM | hit rate 1.2% among 360,000;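 active means mean replicate inhibition at least 60% with every replicate also reaching 60%; inconclusive means only one of the two criteria is met; inactive means mean below 60% and not all replicates reaching 60%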;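 further: luciferase light reporting Pax8 driven TPO promoter activity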
Wnt act – activates Wnt/beta-catenin signaling in a reporter cell assay | AID 743398 | hit rate 1.2% among 300,000 | activation, % at 9.35 µM | activator, plate reader; in the data active means activation above about 30%, passing the limit was not always enough; inconclusive means no clear call, values can overlap the other calls
TRPM1 prom inh – inhibitors of MITF-driven TRPM1 promoter in melanoma cells; SK-MEL-5 TRPM1 promoter luciferase, 24 h; inhibition, % at 12.5 µM; hit rate 0.83% among 330,000;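 active means mean inhibition across replicates of 60% or more, whatever share of single replicates reaches that level; inconclusive means some that reach 60%, reason not given; inactive means mean inhibition across replicates below 60%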
A number is an active result; i = inactive; ? = inconclusive; nt = not tested or not shown. Shown are actives, neighbours in structure and some others; about 4% of the full set was active somewhere.

SMILES	MITF TRPM1 HTS	EWS-Fli block	esBAF inh	PAX8 reporter	Wnt act	TRPM1 prom inh
C[C@@H]1CCCCO[C@@H](CN(C)CC2CCCCC2)[C@@H](C)CN([C@@H](C)CO)C(=O)c2cc(NC(=O)Nc3ccc(F)cc3)ccc2O1	nt	i	i	i	nt	nt
CCOC(=O)c1csc(NC(=O)c2ccccc2)n1	nt	i	50.1	i	?	nt
Cc1ccc(NCc2cccnc2)cc1	i	nt	i	nt	i	i
N#C/C(=C\C=C\c1ccccc1[N+](=O)[O-])C(=O)NC1CCCCC1	i	nt	i	nt	nt	72
Cc1cccc(Nc2ncc3c(n2)CC(c2ccco2)CC3=O)c1 (centres undefined)	i	nt	i	nt	i	i
O=[N+]([O-])c1ccccc1N=Nc1c(O)[nH]c2ccc(F)cc12	i	i	nt	i	31	i
O=C(NCCCN1CCOCC1)[C@@H]1[C@@H](CO)[C@@H]2Cn3c(cccc3=O)[C@H]1N2C(=O)C1CCCC1	nt	i	nt	i	nt	nt
CCCCOC(=O)Nc1ccc(C(C)C)cc1	nt	nt	74.8	nt	nt	i
COc1cc(C(=O)NC2CCN(C)CC2)ccc1Nc1ncc2c(n1)N(CCc1ccccc1)CCC(=O)N2C	i	54.2	i	i	i	?
Cc1ccc2nc(C(O)C(O)c3nc4ccc(C)cc4[nH]3)[nH]c2c1 (centres undefined)	nt	nt	42.7	nt	i	i
C[C@@H]1CN([C@H](C)CO)C(=O)CCCn2nncc2CO[C@H]1CN(C)C(=O)Nc1ccccc1F	nt	i	i	i	nt	nt
Cc1cc2[nH]c3c4ccccc4nc(C)c3c2cc1C	nt	61	i	86	i	86
COc1ccc2c3c([nH]c2c1)[C@@H](CO)N(Cc1ccc(F)cc1)CC31CN(C(=O)NC(C)C)C1	nt	i	nt	nt	nt	nt
O=C(N/N=C/c1ccc(F)cc1)c1ccc(Br)cc1	i	i	i	nt	i	i
O=C(NC1=NCCS1)c1sc2cc(F)ccc2c1Cl	i	nt	nt	i	i	i
Cc1ccc(OCC(=O)Nc2ccccc2F)cc1	nt	i	nt	i	41	i
COc1ccc2nc(C)cc(N/N=C/c3cccc(OC)c3O)c2c1	nt	68	i	95	i	82
COc1ccc(N=N/C(=C\O)C(=O)c2cccs2)cc1	i	i	i	i	i	i
C[C@H]1CN([C@@H](C)CO)C(=O)c2cc(NC(=O)CCC(F)(F)F)ccc2O[C@@H]1CN(C)C(=O)NC1CCCCC1	nt	i	i	i	nt	nt
Cc1cc(NC(=O)c2ccc(-c3ccccc3[N+](=O)[O-])o2)no1	nt	i	57	i	i	nt
CC=Cc1ccc2n(c1=O)C[C@@H]1[C@@H](CO)[C@H](C(=O)NCC(F)(F)F)[C@H]2N1C(=O)C1CC1 (mixture of isomers)	nt	i	i	nt	nt	nt
CN1c2ccc(-c3ccccc3)cc2[C@@H]2[C@@H](CCN2C(=O)Cc2ccccc2)[C@@H]1CO	nt	i	i	i	nt	nt
C[C@H](CO)N1C[C@H](C)[C@@H](CN(C)C(=O)Nc2ccc(F)cc2)Oc2ccc(NC(=O)CCCCCC(=O)Nc3ccccc3N)cc2C1=O	nt	i	nt	i	nt	nt
Cc1ccc(C(=O)/C=C/Nc2ccccn2)cc1	i	nt	i	nt	nt	71
CN1c2ccc(-c3ccccc3)cc2[C@@H]2[C@@H](CCN2C(=O)Cc2cccnc2)[C@@H]1CO	nt	i	i	i	nt	nt
SMILES	MITF TRPM1 HTS	EWS-Fli block	esBAF inh	PAX8 reporter	Wnt act	TRPM1 prom inh
O=C(NNC(=O)C12CC3CC(CC(C3)C1)C2)c1ccccn1	nt	i	nt	i	i	i
O=C(N/N=C/c1ccccc1Cl)c1n[nH]c2c1CCCC2	i	i	nt	77	i	67
COC(=O)[C@H]1[C@H](CO)[C@H]2Cn3c(ccc(-c4cccc(F)c4)c3=O)[C@H]2N1CC1CC1	nt	i	i	nt	nt	nt
CCOC(=O)c1ccc(N/C=C/C(=O)C(C)(C)C)cc1	i	i	nt	i	78	i
C[C@@H]1CN([C@H](C)CO)C(=O)c2cc(NC(=O)CCCCCC(=O)Nc3ccccc3N)ccc2O[C@@H]1CN(C)Cc1ccc(C(F)(F)F)cc1	nt	nt	nt	95	nt	nt
C[C@@H]1CCCCO[C@H](CN(C)C(=O)c2ccncc2)[C@H](C)CN([C@H](C)CO)C(=O)c2cc(NC(=O)C3CCCCC3)ccc2O1	nt	i	i	i	nt	nt
Cc1ccc2c(C(=O)CCl)c(C)[nH]c2c1	i	i	i	i	i	69.0
CC(=O)N1CCN(Cc2cc(=O)oc3cc(C)c(C)cc23)CC1	nt	i	i	i	i	nt
O=C(NC(=S)NC1CCCC1)c1ccccc1	i	i	56.5	i	i	i
Cc1cccc(N(C)S(=O)(=O)c2nnc(NC(=O)c3ccco3)s2)c1	i	i	i	i	i	i
COc1ccc(C)cc1NCc1cc(=O)oc2cc(-c3ccccc3)c(O)cc12	i	nt	62	i	nt	i
COc1cccc(/C=N/Nc2nc3ccccc3[nH]2)c1OC	nt	i	nt	i	i	i
Cc1c(C(=O)/C=C/c2cccs2)oc2ccc(F)cc12	i	nt	63.3	nt	nt	i
CCOC(=O)c1cnn(-c2ccccn2)c1N	102	nt	i	nt	nt	i
COc1ccc(Cc2c(-c3ccc(F)cc3)nc3ccc(Br)cn23)c(C)c1	nt	i	56.6	i	i	nt
Nc1ccc(S(=O)(=O)c2ccccc2)nc1	nt	i	i	i	i	nt
Cc1cnc(NC(=O)CN2CCN(c3ccccn3)CC2)s1	i	nt	nt	68	i	i
CC(C)(C)c1ccc(SCCc2ccccn2)cc1	102.4	i	nt	i	60.6	i
Cc1ccc(-c2ccc(C3[C@@H]4CN(Cc5cccc(F)c5)C[C@H]3N4)cc2)cc1 (some centres undefined)	nt	i	nt	i	nt	nt
C[C@H]1CN([C@@H](C)CO)C(=O)c2cc(NC(=O)Cc3cn(C)c4ccccc34)ccc2O[C@H]1CN(C)Cc1ccc(C(F)(F)F)cc1	nt	i	i	i	nt	nt
O=C(COC(=O)CCN1C(=O)/C(=C\C=C\c2ccccc2)SC1=S)Nc1ccc(Br)cc1	i	i	nt	i	i	64.2
O=C(CNc1ccc2ccccc2c1)N/N=C/c1ccc(OC(=O)/C=C/c2ccco2)cc1	i	i	nt	i	50.6	i
Cc1ccccc1NC(=S)NCC1CCN(C(C)c2ccccc2)C1 (centres undefined)	i	i	i	i	46	i
Cc1cc(C)cc(OCC(O)CN2CCC(CN3C(=O)c4cccc5cccc(c45)C3=O)CC2)c1 (centres undefined)	i	i	nt	67	i	71
Cn1c(=O)n(CCOc2ccc([N+](=O)[O-])cc2)c2ccccc21	nt	i	nt	i	i	i
COc1ccc(N=C2SC(CC(=O)Nc3ccccc3)C(=O)N2Cc2ccco2)cc1 (centres undefined)	i	nt	i	i	44	i
COc1ccc2sc(N(CCCN(C)C)C(=O)c3ccc(S(=O)(=O)N4CCc5ccccc5C4)cc3)nc2c1	i	i	i	nt	i	85.2
Cc1noc(C)c1NC(=O)Nc1ccc2c(c1)C(=O)N([C@@H](C)CO)C[C@@H](C)[C@H](CN(C)CC1CC1)OCCCC[C@H](C)O2	nt	nt	i	i	nt	nt
S=C1Cc2ccccc2N1	i	66	i	106	i	91

Screening results from PubChem BioAssay.
